Data reported in PubChem BioAssay (NCI).
This is part of a sample that, as a whole, favours compounds with a hit. Of some 83,000 tested, about 20% had one in any assay.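 96-well plates, one dose, 48 hours. Percent growth reported; active if below 10.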 Unmarked numbers belong to inactive results. Calls of active or inactive are those of the source.

Legend:
Assay in all cases: NCI-60 one-dose screen, 48 h (100 = growth as untreated, 0 = no growth, -100 = all killed)
Settings in all cases: 10 µM unless noted
HCT-15 colon = system: HCT-15 colon
HT29 colon = system: HT29 colon
SNB-75 CNS = system: SNB-75 CNS
SNB-19 CNS = system: SNB-19 CNS
U251 CNS = system: U251 CNS
PC-3 prostate = system: PC-3 prostate
SK-MEL-5 melanoma = system: SK-MEL-5 melanoma
LOX IMVI melanoma = system: LOX IMVI melanoma
SK-MEL-28 melanoma = system: SK-MEL-28 melanoma
SK-MEL-2 melanoma = system: SK-MEL-2 melanoma
EKVX NSCLC = system: EKVX NSCLC
SN12C renal = system: SN12C renal
UO-31 renal = system: UO-31 renal
TK-10 renal = system: TK-10 renal
ACHN renal = system: ACHN renal
CAKI-1 renal = system: CAKI-1 renal
A498 renal = system: A498 renal
CCRF-CEM leukemia = system: CCRF-CEM leukemia
MOLT-4 leukemia = system: MOLT-4 leukemia
UACC-62 melanoma = system: UACC-62 melanoma

Compound | growth (HCT-15 colon) | growth (HT29 colon) | growth (SNB-75 CNS) | growth (SNB-19 CNS) | growth (U251 CNS) | growth (PC-3 prostate) | growth (SK-MEL-5 melanoma) | growth (LOX IMVI melanoma) | growth (SK-MEL-28 melanoma) | growth (SK-MEL-2 melanoma) | growth (EKVX NSCLC) | growth (SN12C renal) | growth (UO-31 renal) | growth (TK-10 renal) | growth (ACHN renal) | growth (CAKI-1 renal) | growth (A498 renal) | growth (CCRF-CEM leukemia) | growth (MOLT-4 leukemia) | growth (UACC-62 melanoma)
C/C(=C(/c1ccccc1)c1ccc(OCC(O)CNCCN2CCOCC2)cc1)c1ccccc1 (stereo unspecified) | 4.47% (active) | 3.2% (active) | 65.8% | 91.2% | 32.6% | 65.4% | 29% | 18.7% | -86.2% (active) | 94.9% | 82.8% | 76.1% | 69.2% | 73.5% | 81.4% | 67.9% | 79.9% | 56.5% | 41% | –
Clc1ccc(C2CC(c3cccc(Nc4ccncc4)c3)=NN2c2cc(Cl)cc(Cl)c2)cc1 (stereo unspecified) | -25.2% (active) | 5.22% (active) | 82.8% | 89.2% | 0.417% (active) | 48.9% | 88.9% | -44.6% (active) | 74.2% | 107% | 74.3% | 76.3% | 71.2% | 94.8% | 77.2% | 55.3% | 85.6% | 11.3% | 7.7% (active) | –
Cc1[nH]n(C(=O)c2ccncc2)c(=O)c1N=Nc1ccc(F)c(Cl)c1 | 111% | 109% | 92.4% | 99.1% | 112% | 116% | 107% | 111% | 107% | 114% | 87.8% | 102% | 86.7% | 134% | 110% | 63.4% | 102% | 19.7% | 11.6% | –
COc1ccc2c(Nc3ccc(NS(C)(=O)=O)cc3)c3ccccc3nc2c1 | 1.84% (active) | -45.4% (active) | -15.8% (active) | 13.2% | 4.96% (active) | 6.89% (active) | – | – | -13.5% (active) | -70.4% (active) | 6.78% (active) | 10.3% | -41.5% (active) | 9.37% (active) | -3.55% (active) | -22.6% (active) | – | 11% | 2.19% (active) | -65.4% (active)
O=C1CCC(NC(=S)Nc2ccccc2)N1 (stereo unspecified) | 113% | 98.3% | 113% | 100% | 104% | 102% | – | 97.5% | 108% | 103% | 117% | 97.4% | 95.3% | 101% | 109% | 106% | – | 97.2% | 106% | –
C#CC(=O)Nc1cccc2c1cc(C)n2-c1nc2c(c(NCc3ccccc3)n1)CCCC2 | -74.4% (active) | -58.2% (active) | -25.6% (active) | -71.9% (active) | -91.9% (active) | -56.5% (active) | – | -65.8% (active) | -58.4% (active) | -74.5% (active) | -39.3% (active) | -66.2% (active) | -76% (active) | -98.1% (active) | -73.6% (active) | -43.2% (active) | – | -26.5% (active) | -33.4% (active) | -73.7% (active)
CC(C)(C)OC(=O)N1CCN(c2ccc(N)cc2)C(=O)C1 | 100% | 117% | 87% | 99.9% | 107% | 109% | – | 99.1% | 104% | 111% | 98.6% | 96.2% | 87.4% | 126% | 103% | 98.3% | – | 107% | 101% | 98.1%
O=C(OC(OC(=O)c1cc(Cl)cc(Cl)c1)c1cccc2ccccc12)c1ccccc1 (stereo unspecified) | 106% | 86.7% | 99.3% | 100% | 98.3% | 91.2% | – | 92.3% | 111% | 91.1% | 97.7% | 97.5% | 75.6% | 90.7% | 102% | – | 84.8% | 93.6% | 103% | 86.4%
Cn1ncc2c(Nc3ccccc3Cl)nc(Cl)nc21 | 98.4% | 96.2% | 78.6% | 114% | 112% | 109% | – | 104% | 119% | 123% | 89.8% | 92% | 101% | 119% | 95.6% | 99.9% | 178% | 104% | 125% | 87.1%
COc1ccc(C2=NN(C(C)=O)C(c3cn(Cc4ccc(Cl)cc4)c4ccccc34)C2)cc1 (stereo unspecified) | 81.6% | 90.1% | 79.2% | 76% | 84.5% | 59.9% | – | – | 94% | 91.1% | 58.4% | 72.2% | 53.4% | 82.9% | 74.5% | 52.2% | 72.9% | 70.7% | 67.8% | 66.6%
COc1cc(OC)cc(C2C3=C(COC3=O)Nc3cc(OC)ccc32)c1 (stereo unspecified) | 11.3% | 0.152% (active) | – | 36.2% | 16.2% | 29.3% | -24.3% (active) | 25.8% | 63.5% | 1.66% (active) | 53.7% | 25.2% | 46.8% | 65.7% | 28.1% | 36.7% | 1.93% (active) | 19.9% | 17.6% | 36%
O=C1Nc2ccccc2/C1=C\c1cccc(/C=C2/C(=O)Nc3ccccc32)n1 | -81.3% (active) | 2.35% (active) | -71.5% (active) | -82.7% (active) | -98.1% (active) | -28% (active) | – | -88.2% (active) | -88.8% (active) | -34% (active) | -37.9% (active) | 8.35% (active) | -82.5% (active) | -59.3% (active) | -100% (active) | -80.7% (active) | -77.7% (active) | -51.9% (active) | -30% (active) | -67.3% (active)
CCCCCCCCCCCCC1CCC/C=C\CCC(=O)O1 (stereo unspecified) | 101% | 102% | 84.6% | 101% | 110% | 87% | – | 105% | 118% | 96.2% | 97.1% | 105% | 90.4% | 97.7% | 107% | 111% | 117% | 76.4% | -8.63% (active) | 101%
CCN1C(=O)/C(=c2\sc3n(c2=O)NC2C(N=3)N(CC)C(=O)N2CC)c2ccccc21 (stereo unspecified) | 33.7% | 12.9% | 7.11% (active) | 50.8% | 33.4% | 29.6% | – | 55.4% | 55.5% | 65.8% | 60.4% | 43.8% | 48.9% | 83.3% | 49.3% | 42.1% | -17.8% (active) | – | 58.9% | 43.9%
COc1ccccc1/C=C1\COc2ccc(-c3ccccc3)cc2C1=O | 22.7% | 5.36% (active) | – | 69.1% | 17.3% | 27.2% | 27.5% | 18.7% | 57.3% | 44.7% | 94% | 54% | 49.3% | 52% | 60.8% | 86.4% | 42.8% | -25.3% (active) | -18% (active) | 40.6%
COc1cc(-c2cc(=O)oc3cc(O)ccc23)cc(OC)c1OC | 91.3% | 95.1% | 74.5% | 95.3% | 96.7% | 71.9% | – | 97.1% | 99.3% | 101% | 89.8% | 79% | 72.2% | 110% | 89.3% | 74% | – | – | 92.9% | 88.1%
NC(=S)N/N=C/c1ccc(OC(=O)COc2cc(Cl)c(Cl)cc2Cl)cn1 | 81% | 70.7% | 98.8% | 91.6% | 54% | 59.8% | – | 25.1% | 89% | 59.1% | 106% | 43.9% | 22.1% | 92.5% | 18.4% | 36.4% | – | 40.7% | 31.3% | 39.7%
